Assay outcomes deposited in PubChem by National Center for Advancing Translational Sciences (NCATS).
Rows were chosen to be rich in hits. Some 2.7% of all compounds tested hit in one or more screens of this group.
Nrf2 block – Nrf2 qHTS screen for inhibitors; 360,000 tested, 2.1% active; A549 ARE-Fluc reporter, luciferase luminescence, 18-24 h; Potency, µM (series often up to 46 µM), for the others: top-dose activity change, negative = inhibition, actives largely listed as inhibitors; note: potency is the fitted concentration of half-maximal effect; % is set by controls: 0 for no effect and ±100 for the full control effect; nearly all actives have a fitted effect of over 60% in size
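Nrf2 function is reported as luminescence of an ARE-controlled luciferase in A549 cells. Compounds were tested at several concentrations, and a CellTiter-Fluor read on the same wells flagged cytotoxicity.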
12-LOX inh – Primary qHTS assay for inhibitors of human arachidonate 12S-lipoxygenase (ALOX12): Round 2; Potency, µM (doses to about 108 µM), for the others: at the top dose activity change, negative = inhibition, usual class: inhibitors; 580,000 tested, 1.1% active; purified 12hLO, xylenol orange hydroperoxide absorbance; note: potency is the fitted concentration of half-maximal effect; % is set by controls: 0 for no effect and ±100 for the full control effect
Target sequence (P18054 whole entry, looked up): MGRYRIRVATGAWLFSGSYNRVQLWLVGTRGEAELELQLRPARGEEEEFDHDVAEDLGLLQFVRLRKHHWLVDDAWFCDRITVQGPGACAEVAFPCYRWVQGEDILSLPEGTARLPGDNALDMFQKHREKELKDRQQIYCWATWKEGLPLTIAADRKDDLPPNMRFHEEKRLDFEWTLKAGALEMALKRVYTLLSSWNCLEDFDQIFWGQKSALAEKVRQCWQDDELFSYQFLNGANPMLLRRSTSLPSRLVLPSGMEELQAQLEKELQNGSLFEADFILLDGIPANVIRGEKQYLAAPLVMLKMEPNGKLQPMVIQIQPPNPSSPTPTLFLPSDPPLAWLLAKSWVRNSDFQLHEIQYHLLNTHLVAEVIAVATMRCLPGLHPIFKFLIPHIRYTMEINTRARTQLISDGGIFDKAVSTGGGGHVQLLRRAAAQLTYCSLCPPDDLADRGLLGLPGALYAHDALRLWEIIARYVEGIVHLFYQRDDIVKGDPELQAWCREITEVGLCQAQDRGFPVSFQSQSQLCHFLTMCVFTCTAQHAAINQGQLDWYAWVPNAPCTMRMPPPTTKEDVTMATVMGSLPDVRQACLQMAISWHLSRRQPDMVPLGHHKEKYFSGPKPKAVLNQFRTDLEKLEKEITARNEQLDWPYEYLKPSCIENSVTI
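Purified human 12hLO at 150 nM in 25 mM Hepes, 0.01% Triton X-100, pH 7.0, preincubated 15 min at room temperature with compound. Reaction started with 40 uM arachidonic acid, 30 min at room temperature. Hydroperoxide measured by Fe-xylenol orange, 573/405 nm absorbance ratio.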
Nrf2 ARE act – qHTS of Nrf2 Activators; AREc32 ARE-luciferase reporter (MCF7-derived line), luminescence, 24 h; Potency, µM (series often up to 46.1 µM), for the others: at the highest dose activation, most hits filed as activators; 410,000 tested, 0.31% active; note: potency is the fitted concentration of half-maximal effect; % of control where 0% means no effect; nearly all actives have a fitted effect of over 65% in size
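AREc32_Fluc, 1000 cells/well, OPTI-MEM + 5% FBS, o/n 37 deg C 5% CO2; 23 nL cpd by pin tool, 24 hr; Steady-Glo 30 min RT, luminescence.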
IDH1 R132H inh – qHTS for Inhibitors of mutant isocitrate dehydrogenase 1 (IDH1): qHTS; Isocitrate dehydrogenase [NADP] cytoplasmic (Homo sapiens), O75874; 390,000 tested, 0.093% active; IDH1-R132H enzyme, NADPH consumption, diaphorase/resazurin fluorescence; Potency, µM (highest dose often 76.6 µM), inactives show top-dose activity change, negative = inhibition, most hits filed as inhibitors; note: potency is the fitted concentration of half-maximal effect; % is set by controls: 0 for no effect and ±100 for the full control effect; nearly all actives have a fitted effect of over 65% in size
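IDH1-R132H (0.5 ug/mL) preincubated 30 min with compound, then NADPH (0.016 mM) and alpha-KG (2 mM) added; 80 min at RT, pH 7.5. Remaining NADPH coupled via diaphorase/resazurin to fluorescence (540/590 nm); concentration-response curves normalized to no-enzyme control.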
LDHA inh – qHTS assay for inhibitors of human lactate dehydrogenase; L-lactate dehydrogenase A chain (Homo sapiens), P00338; purified LDHA, NADH/diaphorase-resazurin fluorescence; hits give low values; activity change, % (values are at about 110 or 230 µM); 480,000 tested, 0.15% active; AID 1347041, 2019; in the data active = activity change below about -30%; inconclusive = mostly about -25% to -30%;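 note: plate controls were DMSO wells for no effect and wells without enzyme for full effect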
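Human LDH5 at 2 nM final in Tris HCl pH 7.4 with 0.06 mM NADH and 0.2 mM pyruvate, reacted 5 minutes at room temperature. Remaining NADH coupled via diaphorase/resazurin; resorufin fluorescence read at 0 and 20 minutes, normalized to enzyme-free and DMSO wells.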
A549 tox – Nrf2 qHTS screen for inhibitors: counterscreen for cytotoxicity; Potency, µM (top dose mostly 46 µM), inactives show at the highest dose activity change, negative = cytotoxicity, most hits filed as inhibitors; A549 ARE-Fluc cells, CellTiter-Fluor viability, 18-24 h; 390,000 tested, 0.16% active; AID 504648, 2011; note: potency is the fitted concentration of half-maximal effect; % is set by controls: 0 for no effect and ±100 for the full control effect
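A549 ARE_Fluc cells in 5% FBS OPTI-MEM were exposed to compounds in concentration-response for 18-24 h at 37 deg C. Viability was read by CellTiter-Fluor fluorescence (Ex 405/Em 525) after 30 min, before the luciferase read.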
Numbers without * were called inactive; u = inconclusive; x = not tested or not shown; [ ] = remark or other dose. Unless noted, calls come from the whole dose curve; as a rule, active = well fitted curve in the direction sought with a large enough effect; inconclusive = small, poorly fitted or top-dose-only effect, or another doubt; inactive = no such curve, though single readings can be large; an effect the other way counts as inactive or inconclusive.

SMILES	Nrf2 block	12-LOX inh	Nrf2 ARE act	IDH1 R132H inh	LDHA inh	A549 tox
O=S(=O)(/C=C/C=C/S(=O)(=O)c1ccccc1)c1ccccc1	25.9µM*	-0.6%	-3.2%	-2.2%	1.6	u
CN1CCc2c(sc(NC(=O)c3ccc([N+](=O)[O-])o3)c2C(N)=O)C1	u	-24.2%	-2.0%	0.0%	4.9	20.6µM*
CN(Cc1ccc(F)cc1)C(=O)CCc1ncc(-c2ccccc2)o1	x	u	x	x	-7.5	x
Cc1ccc(N(C)S(=O)(=O)c2ccc(C)cc2)cc1	-1.3%	-11.1%	-0.3%	2.6%	-13.0	4.1%
Cc1ccc(C)c(NC(=O)COC(=O)c2cccc3c2C(=O)c2ccccc2C3=O)c1	13µM*	-18.3%	-0.1%	9.0%	0.6	-1.6%
CC(=O)Nc1ccc(S(=O)(=O)N2CCC(NC(=O)CCC(C)C)CC2)cc1	x	u	x	x	5.4	x
Cc1ccc(CN2C[C@@H]3C[C@H]2C(=O)N(CC2CC2)c2ccccc2O3)cc1	x	9.2%[176 µM]	x	x	x	x
CCCC1=NN(c2ccc([N+](=O)[O-])cc2)C(=O)/C1=C\N(C)C	u	44.7µM*	4.3%[9.22 µM]	6.7%	-3.7	-18.2%
CN1C(=O)/C(=C2/C=Cc3ccccc3N2CCCS(=O)(=O)O)SC1=S	-7.6%	-20.4%	8.1%	4.5%	6.0	20.6µM*
CCN(CC)S(=O)(=O)c1ccc(/C=C\c2onc(C)c2NC(=O)C2CC2)cc1	x	-7.6%	x	x	-4.5	x
CCCCCCCCCCSCC(=O)OCC(=O)c1ccc(-c2ccccc2)cc1	x	u	x	x	8.7	x
CC(C)N1C(=O)S/C(=C/c2ccc(Sc3nc4ccccc4[nH]3)o2)C1=O	14.6µM*	-23.0%	9.4%	-3.6%	-1.4	u
COc1nccnc1NS(=O)(=O)c1ccc(NC(=S)NC(=O)/C=C/c2ccc(F)cc2)cc1	-17.3%	12.6µM*	1.2%	14.2%	-2.8	-8.2%
COc1ccccc1NC(=O)CN1C(=O)C2(SCC(=O)N2c2ccc(C)c(C)c2)c2ccccc21 (stereo not drawn)	20.6µM*	1.2%	-0.1%	-1.6%	12.5	u
Oc1cccc2ccc(/C=C/c3ccccc3Br)nc12	5.6%	1.5%	10µM*	1.6%	2.1	1.8%
CC(C)CNc1nc(-c2ccc3c(c2)CCC(=O)N3)cs1	x	12.6µM*	x	x	10.5	x
CCC(=O)Nc1cc(OC)c(NC(=O)c2ccccc2)cc1OC	4.3%	-15.4%	11.9%	-0.1%	13.0	-2.9%
Cc1cc(S(=O)(=O)NC[C@H]2O[C@@H](n3cnc4c(N)ncnc43)[C@H](O)[C@@H]2O)c(C)s1	9.9%	-7.0%	-0.2%	-3.9%	-8.0	2.1%
O=C(/C=C/c1ccc(Cl)cc1)c1cc(Cl)cc(Cl)c1O	x	3.55µM*	x	x	5.9	x
CCN(C(=O)COC(=O)/C=C/c1nc2ccccc2s1)c1c(N)n(Cc2ccccc2)c(=O)[nH]c1=O	-19.4%	-14.5%	12.6µM*	27.5%	-6.7	8.9%
Cc1cc(F)ccc1NS(=O)(=O)c1cc(C(=O)O)cc2c1CCC2	x	u	x	x	4.5	x
CCNc1ccc(Br)cc(C(=O)/C=C/c2ccccc2Cl)c1=O	u	8.91µM*	u	9.6%	24.0	u
Cc1c2c(nc3ccccc13)CCSC2	x	4.47µM*	x	x	0.9	x
N#Cc1nc(-c2ccc(F)cc2)oc1N1CCN(C(=O)c2cccs2)CC1	x	55.0%	x	x	1.1	x
COc1ccccc1NC(=O)Cn1cc(C(=O)c2ccco2)c2ccccc21	-12.2%	0.0%	8.8%	0.0%	-2.0	-1.1%
SMILES	Nrf2 block	12-LOX inh	Nrf2 ARE act	IDH1 R132H inh	LDHA inh	A549 tox
NS(=O)(=O)c1ccc(NC(=S)Nc2ccn(Cc3cccc4ccccc34)n2)cc1	u	22.4µM*	11.5%	-1.7%	-5.3	-3.7%
O=c1cc(O)nc(SCc2ccccc2)n1-c1ccc(Cl)cc1	-3.7%	44.7µM*	1.6%	-3.3%	-0.8	1.4%
Cc1csc2c(N3CCN(S(=O)(=O)c4ccc(Cl)cc4)CC3)ncnc12	u	0.0%	-0.8%	-2.6%	-9.4	5.5%
COc1ccc(CC(=O)Nc2nc(-c3ccc(F)c(F)c3)cs2)cc1	u	-14.3%	3.6%	-4.0%	-3.8	-3.2%
COc1cccc(CN(C)C(=O)c2ccc(Cl)c(S(=O)(=O)N3CCCCCC3)c2)c1OC	18.4µM*	-3.4%	1.2%	-8.9%	-6.3	-15.9%
CCN1CCN(c2nc3ccccc3nc2NS(=O)(=O)c2cc(Cl)ccc2Cl)CC1	x	25.1µM*	x	x	-17.1	x
CC(C)(C)/C(O)=C/c1nc2cc(Cl)ccc2oc1=O	10.3%	u	10µM*	22.9%	3.0	-4.5%
Cc1ccc(-c2cc(C(=O)Nc3cccc(C#N)c3)c3ccccc3n2)o1	x	7.08µM*	x	x	-2.4	x
Oc1cccc(C=NNc2ccccn2)c1	-2.5%	-5.8%	12.6µM*	6.9%	7.5	-1.1%
CCCCC[C@@H]1C=C(C(=O)O)[C@H](c2ccc(F)cc2)N1S(=O)(=O)c1ccc(C)cc1	-16.4%	44.7µM*	-0.9%	-8.4%	1.0	-6.2%
CC(C)Oc1ncnc2c1[nH]c1ccccc12	8.2µM*	0.0%	8.1%	0.0%	-15.4	-11.8%
CC1CCC/C(=N/NC(=O)c2ccc(Br)o2)C1 (stereo not drawn)	x	25.9%	x	x	1.3	x
COc1cc2c(cc1NC(=O)CSc1nc3ccccc3[nH]1)oc1ccccc12	18.4µM*	u	8.8%	6.5%	-3.5	u
CCOc1ccc(CNC(=O)c2cccn2-c2nnc(N3CCCCC3)s2)cc1	x	2.9%	x	x	6.0	x
CC(C)c1cc(C(C)C)c(CC(=O)NS(=O)(=O)Oc2c(C(C)C)cccc2C(C)C)c(C(C)C)c1	x	24.3µM*	x	x	x	x
CSc1ccc(/C=N/N(C)S(=O)(=O)c2ccc(C)cc2)cc1	u	9.5%	3.6%	-0.6%	1.3	-3.3%
COc1ccc(C2C=C(c3ccc(Br)cc3)Nc3nnnn32)c(OC)c1 (stereo not drawn)	14.6µM*	-17.8%	4.8%	10.5%	4.1	-5.2%
COCc1ccc(C(=O)NCC(C)c2ccccc2)cc1 (stereo not drawn)	x	18.4%	x	x	1.1	x
O=C(N/N=C/c1sc(N2CCOCC2)nc1-c1ccccc1)c1ccccc1Cl	1.0%	0.1%	-0.1%	0.0%	-5.1	1.7%
CSCC(=O)Nc1cc(C)on1	0.7%	-5.0%	1.6%	-2.6%	-1.1	2.2%
CCCOc1ccc(C(=O)Nc2ccc3oc(-c4cccnc4)nc3c2)cc1	x	34.1%	x	x	1.4	x
